Broadly, the AC50 is the concentration giving half of the maximal activity seen.

Each structure is given as a SMILES string. Records with an inconclusive call do not appear. The source made the active and inactive calls. How the source made its calls: active means hit-call score of the fitted dose curve at least 0.9, where 1 is the maximum; inconclusive means response in the unintended direction; inactive means score below 0.9.

Chain of Peroxisome proliferator-activated receptor gamma (Homo sapiens) (P37231 whole entry, looked up, the tested form may be a part): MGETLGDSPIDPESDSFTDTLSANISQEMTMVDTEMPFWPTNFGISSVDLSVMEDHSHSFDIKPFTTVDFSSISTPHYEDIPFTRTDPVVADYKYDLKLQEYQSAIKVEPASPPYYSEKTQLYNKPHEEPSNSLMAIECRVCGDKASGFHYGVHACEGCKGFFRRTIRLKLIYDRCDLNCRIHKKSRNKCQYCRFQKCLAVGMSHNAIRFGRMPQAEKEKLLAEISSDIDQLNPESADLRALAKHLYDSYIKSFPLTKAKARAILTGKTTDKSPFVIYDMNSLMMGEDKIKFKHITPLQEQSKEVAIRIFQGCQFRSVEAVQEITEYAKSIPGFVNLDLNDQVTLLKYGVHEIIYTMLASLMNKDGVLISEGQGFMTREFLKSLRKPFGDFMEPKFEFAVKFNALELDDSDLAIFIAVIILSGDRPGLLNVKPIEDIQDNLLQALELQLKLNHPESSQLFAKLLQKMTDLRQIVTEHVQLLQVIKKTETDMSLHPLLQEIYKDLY

The assay concerns the target Peroxisome proliferator-activated receptor gamma (Homo sapiens) (UniProt P37231). Put plainly: ATG_PPARg_TRANS: Attagene TRANS-FACTORIAL HepG2 Assay for human Peroxisome Proliferator-activated Receptor-gamma (PPARg) (AID 2283007). The method, boiled down: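 Read-out: reporter mRNA induction, detected by fluorescence after RT-PCR and capillary electrophoresis. Transiently transfected human HepG2 liver cells carrying a chimeric NR-Gal4 construct were dosed for 24 h; activity was fitted upward relative to DMSO.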
Consider `CCOC(=O)c1ccc(C2CCC(NC[C@H](O)COc3ccc(O)c(NS(C)(=O)=O)c3)CC2)cc1` (some centres undefined), for which the compound was called inactive. Regarding `CCOCCOCCOCCO`, the compound was classed as inactive. The same measure, in the same setting: in the case of `CCC(C)(C)C(=O)O[C@H]1C[C@@H](C)C=C2C=C[C@H](C)[C@H](CC[C@@H]3C[C@@H](O)CC(=O)O3)[C@H]21` it was “inactive”. On to `CCCN(C1CCN(C(=O)C2CCNCC2)CC1)[C@@H]1CCc2ccc(OC)cc2C1`, for which the AC50 was 100 µM (active). `O=C(O)c1cc(N=Nc2ccc(S(=O)(=O)Nc3ccccn3)cc2)ccc1O`: the AC50 is 57.4 µM (active). In the case of `C=CCCCCCCCCC(=O)O`, the AC50 is 69.1 µM (active).

On to `CC(=O)c1ccc2c(c1)[C@H](NC(=O)c1ccc(F)cc1)[C@@H](O)C(C)(C)O2`, for which the compound was classed as inactive. Consider `Oc1ccc2c(c1)-c1ccccc1C2`, for which the compound was called inactive. For `O=c1[nH]c2ccc(S(=O)CCN3CCC(Cc4ccc(F)cc4)CC3)cc2o1` (centres undefined), the AC50 is 7.65 µM (active).

(Values after PubChem BioAssay (EPA / NIEHS).)
